Results as given in PubChem BioAssay (NCATS).
Records with an inconclusive call do not appear. The source made the active and inactive calls. Unless noted, calls come from the whole dose curve; as a rule, active = well fitted curve in the direction sought with a large enough effect; inconclusive = small, poorly fitted or top-dose-only effect, or another doubt; inactive = no such curve, though single readings can be large; an effect the other way counts as inactive or inconclusive.

How the values were obtained:
[1] = target: N-terminal Xaa-Pro-Lys N-methyltransferase 1 (Homo sapiens) (UniProt Q9BV86); assay: Confirmatory qHTS for Inhibitors of N-terminal methyltransferase 1 (NTMT1): MTaseGlo Assay (AID 1645874);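 note: luminescence from SAH made as NTMT1 methylates SPKRIA peptide using SAM; 0% = DMSO control and -100% = no-enzyme control; nearly all actives have a fitted effect of over 65% in size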
In short: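 Preincubation of NTMT1 (125 nM) plus SAM (100 uM) with test compounds lasted 15 min; methylation of 1 uM SPKRIA then proceeded 30 min in the dark at room temperature. Luciferase signal reported SAH produced.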

[2] = Primary qHTS to identify inhibitors of SARS-CoV-2 cell entry (AID 1645846; calls by dose curve; note: nearly all actives have a fitted effect of over 45% in size; note: potency is the fitted concentration of half-maximal effect); conditions: SARS-CoV-2 pseudovirus cell entry assay, luminescence; activity change, negative = inhibition: at 57.1 µM (top of the series) unless noted
In short: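 Luminescence readout (Bright-Glo luciferase) 48 h after pseudoparticle addition. HEK293-ACE2 cells, 1500/well; compound pre-incubation 1 h; Normalized to spike PP and bald PP.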

[3] = target: Rap guanine nucleotide exchange factor 3 (Homo sapiens) (UniProt O95398); assay: Confirmatory qHTS for antagonist of cAMP-regulated guanine nucleotide exchange factor 3 (EPAC1) (AID 1645880); note: nearly all actives have a fitted effect of over 55% in size; note: potency is the fitted concentration of half-maximal effect
In short: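 Nucleotide exchange uses 100 nM EPAC1, 250 nM RAP1B-BODIPY-GDP and 50 uM GDP, with compounds in a concentration-titration series. After 5 min at room temperature, fluorescence (480 nm ex/540 nm em) is read every 5 min for 30 min. Data are normalized to control ATA and DMSO.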

[4] = target: Rap guanine nucleotide exchange factor 3 (Homo sapiens) (UniProt O95398); assay: Confirmatory qHTS for agonist of cAMP-regulated guanine nucleotide exchange factor 3 (EPAC1) (AID 1645881); note: nearly all actives have a fitted effect of over 75% in size; note: potency is the fitted concentration of half-maximal effect;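 for activation: EPAC1 catalysed release of BODIPY-GDP from Rap1B seen as fluorescence loss; 100% = effect of cAMP agonist control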
[5] = target: Rap guanine nucleotide exchange factor 4 (Homo sapiens) (UniProt Q8WZA2); assay: Confirmatory qHTS for agonist of cAMP-regulated guanine nucleotide exchange factor 4 (EPAC2) (AID 1645884);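 note: nucleotide exchange releases bodipy-GDP from Rap1 and this lowers its fluorescence; nearly all actives have a fitted effect of over 65% in size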; note: potency is the fitted concentration of half-maximal effect; for activation: % is set by controls: 0 for no effect and ±100 for the full control effect
[6] = target: Rap guanine nucleotide exchange factor 4 (Homo sapiens) (UniProt Q8WZA2); assay: Confirmatory qHTS for antagonist of cAMP-regulated guanine nucleotide exchange factor 4 (EPAC2) (AID 1645885); note: nearly all actives have a fitted effect of over 25% in size; for activity change, negative = inhibition: % is set by controls: 0 for no effect and ±100 for the full control effect
[7] = target: Rap guanine nucleotide exchange factor 3 (Homo sapiens) (UniProt O95398); assay: Counterscreen qHTS for antagonist of cAMP-regulated guanine nucleotide exchange factor 3 (EPAC1) (AID 1645888);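 note: fluorescence loss as bound BODIPY-GDP is released from Rap1B; % of control where 0% means no effect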
In short: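 Rap1B-BODIPY-GDP 250 nM + GDP 50 uM; cpds 7-pt, final 9.74 nM–152 uM (activator mode) or from 7.32 nM upwards (inhibitor mode); RT; FI 480/540 nm at 5 and 30 min, then ± cAMP, reread.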

[8] = VSVG counterscreen qHTS to identify inhibitors of SARS-CoV-2 cell entry (AID 1645847; calls by dose curve; note: potency is the fitted concentration of half-maximal effect; nearly all actives have a fitted effect of over 65% in size)
In short: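 HEK293-ACE2 cells (Expi293F stably expressing human ACE2) were pretreated with compound for 1 h at 37 °C, then infected with MLV-based VSV-G pseudotyped particles for 48 h. Luciferase luminescence was normalized to VSV-G PP and bald PP wells.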

Sequence of Rap guanine nucleotide exchange factor 4 (Homo sapiens) (Q8WZA2 whole entry, looked up): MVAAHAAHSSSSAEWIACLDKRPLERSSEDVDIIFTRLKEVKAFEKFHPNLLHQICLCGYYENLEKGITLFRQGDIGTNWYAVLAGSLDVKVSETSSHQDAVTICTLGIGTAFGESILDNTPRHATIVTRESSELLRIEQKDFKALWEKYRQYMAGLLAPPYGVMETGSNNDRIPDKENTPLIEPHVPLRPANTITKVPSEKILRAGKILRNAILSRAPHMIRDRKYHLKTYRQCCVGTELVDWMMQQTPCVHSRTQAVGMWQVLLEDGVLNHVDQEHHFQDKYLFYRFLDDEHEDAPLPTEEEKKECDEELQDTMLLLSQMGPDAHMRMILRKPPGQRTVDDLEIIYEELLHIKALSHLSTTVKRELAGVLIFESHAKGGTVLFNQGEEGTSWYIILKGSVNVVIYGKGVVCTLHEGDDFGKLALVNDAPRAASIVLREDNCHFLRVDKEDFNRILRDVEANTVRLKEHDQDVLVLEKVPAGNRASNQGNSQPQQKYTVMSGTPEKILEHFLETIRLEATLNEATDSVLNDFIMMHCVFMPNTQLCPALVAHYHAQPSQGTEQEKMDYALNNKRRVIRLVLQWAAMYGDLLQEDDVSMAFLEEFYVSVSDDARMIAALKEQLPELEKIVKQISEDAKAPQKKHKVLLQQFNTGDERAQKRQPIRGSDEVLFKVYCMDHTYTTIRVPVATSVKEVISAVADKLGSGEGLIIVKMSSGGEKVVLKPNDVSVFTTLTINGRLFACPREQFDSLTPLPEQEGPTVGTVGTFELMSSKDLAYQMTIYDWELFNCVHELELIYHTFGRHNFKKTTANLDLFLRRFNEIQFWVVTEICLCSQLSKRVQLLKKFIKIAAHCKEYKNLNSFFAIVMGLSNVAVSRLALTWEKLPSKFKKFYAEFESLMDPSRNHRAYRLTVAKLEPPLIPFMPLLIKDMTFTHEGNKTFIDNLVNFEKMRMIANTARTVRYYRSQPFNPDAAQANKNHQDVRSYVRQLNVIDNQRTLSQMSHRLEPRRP
Sequence of Rap guanine nucleotide exchange factor 3 (Homo sapiens) (O95398 whole entry, looked up): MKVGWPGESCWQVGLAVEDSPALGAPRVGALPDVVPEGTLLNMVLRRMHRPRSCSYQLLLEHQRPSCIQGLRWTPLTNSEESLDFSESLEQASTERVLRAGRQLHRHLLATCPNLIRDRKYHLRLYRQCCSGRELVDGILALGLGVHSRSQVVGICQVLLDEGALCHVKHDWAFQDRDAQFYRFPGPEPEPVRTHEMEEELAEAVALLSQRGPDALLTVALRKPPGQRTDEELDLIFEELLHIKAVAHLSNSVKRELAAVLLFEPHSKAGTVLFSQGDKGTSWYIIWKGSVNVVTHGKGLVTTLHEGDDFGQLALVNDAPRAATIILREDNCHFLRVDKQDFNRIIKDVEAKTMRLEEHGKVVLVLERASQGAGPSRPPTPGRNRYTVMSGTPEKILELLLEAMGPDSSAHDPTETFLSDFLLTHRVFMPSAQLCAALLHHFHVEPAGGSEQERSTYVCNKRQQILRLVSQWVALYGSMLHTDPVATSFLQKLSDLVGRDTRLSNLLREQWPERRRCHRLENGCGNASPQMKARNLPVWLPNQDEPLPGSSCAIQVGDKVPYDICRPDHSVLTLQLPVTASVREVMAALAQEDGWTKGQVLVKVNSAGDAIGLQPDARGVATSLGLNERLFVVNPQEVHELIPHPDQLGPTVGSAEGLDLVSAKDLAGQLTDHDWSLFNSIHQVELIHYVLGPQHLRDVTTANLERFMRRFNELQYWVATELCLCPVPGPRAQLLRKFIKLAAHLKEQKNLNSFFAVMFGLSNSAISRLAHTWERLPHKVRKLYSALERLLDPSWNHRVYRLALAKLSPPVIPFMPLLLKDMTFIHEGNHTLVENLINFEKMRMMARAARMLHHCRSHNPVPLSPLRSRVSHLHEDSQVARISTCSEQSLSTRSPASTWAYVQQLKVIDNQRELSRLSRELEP
Sequence of N-terminal Xaa-Pro-Lys N-methyltransferase 1 (Homo sapiens) (Q9BV86 whole entry, looked up): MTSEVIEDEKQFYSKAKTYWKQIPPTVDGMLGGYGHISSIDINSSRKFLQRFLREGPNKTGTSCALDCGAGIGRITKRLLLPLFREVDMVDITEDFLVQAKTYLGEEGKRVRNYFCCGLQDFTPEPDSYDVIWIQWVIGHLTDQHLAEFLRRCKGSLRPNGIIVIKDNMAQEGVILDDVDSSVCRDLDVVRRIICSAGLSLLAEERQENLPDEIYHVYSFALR

For `CCOc1ccc(CN(CCc2ccc3c(c2)OCO3)Cc2cccc(Br)c2)cc1`, which outcome [1] is on record?
The outcome was “inactive”.

For `Cn1cc(-c2cnn3c(N)c(Br)c([C@@H]4CCCNC4)nc23)cn1`, which Potency [2] is on record?
Its Potency is 35.5 µM (active).

With `COCCCn1c(N)c(C(=O)NCCC(C)C)c2nc3ccccc3nc21` as the compound, how does the Potency [3] read?
The Potency was 56.2 µM (active).

And the Potency [4]?
Its Potency is “inactive”.

And the activation [5]?
The activation was 8.34% [at 17.1 µM, percent relative to cAMP agonist control] (inactive).

And the activity change, negative = inhibition [6]?
The activity change, negative = inhibition was -14.1% [at 12.7 µM] (inactive).

What about the activity change, negative = inhibition [7] of the same compound?
The activity change, negative = inhibition was 2.52% [at 30.8 µM] (inactive).

For `CCN(CC)CCNC(=O)c1c(C)[nH]c(/C=C2/C(=O)Nc3ccc(-c4csc(-c5ccccc5)n4)cc32)c1C`, which Potency [2] is on record?
The Potency was 22.4 µM (active).

Which results are given for `CCCNC(=O)N1[C@H]2CC[C@@H]1C(C(=O)OC)=C(c1ccc(F)cc1OCc1ccccc1)C2`?
Potency [3]: inactive; Potency [4]: inactive; Potency [5]: inactive; Potency [6]: inactive; outcome [7]: inactive

Which activity change, negative = inhibition [2] does the source give for `Cc1ccc(NS(=O)(=O)c2cccc(C#N)c2)c2[nH]cc(C#N)c12` here?
Its activity change, negative = inhibition is -10.5%.

With `CCOC(=O)c1cc(CC)sc1/N=C/c1c(O)[nH]c(=S)[nH]c1=O` as the compound, how does the Potency [3] read?
Its Potency is “inactive”.

What about the Potency [4] of the same compound?
Its Potency is 100 µM (active).

What about the Potency [5] of the same compound?
The Potency was 100 µM (active).

And the Potency [6]?
Its Potency is “inactive”.

Which activity change, negative = inhibition [2] does the source give for `C[C@H](CCC(=O)O)[C@H]1CC[C@H]2[C@@H]3[C@@H](O)C[C@@H]4C[C@H](O)CC[C@]4(C)[C@H]3CC[C@]12C` here?
The activity change, negative = inhibition was -16.5%.

For `CCOC(=O)[C@]12Cc3ccc(C)cc3[C@H]1N(C1CCCCC1)C(=O)c1cc(OC)ccc12`, which Potency [3] is on record?
Its Potency is “inactive”.

And the Potency [4]?
The Potency was “inactive”.

And the Potency [5]?
The Potency was “inactive”.

And the Potency [6]?
The Potency was “inactive”.

What does the source list for `Nc1nc2c(c(=O)[nH]1)N1CN(c3ccc(C(=O)N[C@@H](CCC(=O)O)C(=O)O)cc3)CC1CN2` (some centres undefined)?
activity change, negative = inhibition [2]: -83.8%; Potency [8]: 3.41 µM (active)

For `O=C1NC(=O)N(c2cccc(Cl)c2)C(=O)/C1=C\c1ccc(Sc2nc3ccccc3[nH]2)o1`, which Potency [3] is on record?
The Potency was 28.2 µM (active).

What about the Potency [4] of the same compound?
The Potency was “inactive”.

And the activation [5]?
The activation was 5.77% [at 17.1 µM, percent relative to cAMP agonist control] (inactive).

And the activity change, negative = inhibition [6]?
The activity change, negative = inhibition was 0.757% [at 12.7 µM] (inactive).
